Screening data deposited in PubChem BioAssay by Broad Institute.
AI-2 QS mod – modulates the Vibrio harveyi AI-2 quorum sensing system; Vibrio harveyi JMH597 AI-2 luminescence/OD600 ratio, 9 h; stronger effect = lower value; strain lacks LuxN and CqsS sensors; 0 = neutral-control median; activity change, % at 7.5 µM; 0.4% of 300,000 active; in the data active means activity change below about -75%, passing the limit was not always enough; inconclusive means no clear call, values can overlap the other calls;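 further: luminescence divided by OD600 gain over 9 h not by final OD600 alone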
HIF activator – HIF pathway transcriptional activation; U2OS HRE-luciferase reporter, luminescence; normalized: DMSO 0%, desferrioxamine 100%; 0.32% of 300,000 active; activation, % at 7.5 µM (by protocol); AID 1910;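 active means mean activation of at least 10% of the iron chelator positive control signal, with at least half of replicates also reaching 10%; inconclusive means mean and replicate majority disagree about reaching 10%; inactive means mean and most replicates under 10%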
SUMO Mot1 rescue – SUMOylation pathway inhibition by Mot1-301 growth rescue; S. cerevisiae Mot1-301 growth rescue, ATP luminescence, 38.5C; percent above DMSO median, 100 means doubled; growth rescue, % at 18.8 µM; 1% of 320,000 active;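 active means every valid replicate shows activation above 250% relative to neutral control wells; inactive means the rest, any valid replicate at or below 250%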;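 further: OY570 slx delta 5 strain wells were the positive control but not used for scaling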
ALR inh – inhibitors of human sulfhydryl oxidase ALR | P55789 | purified ALR, DTT oxidation, H2O2 HRP-luminol luminescence | inhibition, % (concentration not given with the values) | 3.8% of 290,000 active | AID 485317;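 active means mean replicate inhibition above about 79%, with every replicate also reaching it, limit read from the data; inconclusive means only one of the two criteria met; inactive means mean below limit and not every replicate reaching it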
Target sequence (P55789 whole entry, looked up): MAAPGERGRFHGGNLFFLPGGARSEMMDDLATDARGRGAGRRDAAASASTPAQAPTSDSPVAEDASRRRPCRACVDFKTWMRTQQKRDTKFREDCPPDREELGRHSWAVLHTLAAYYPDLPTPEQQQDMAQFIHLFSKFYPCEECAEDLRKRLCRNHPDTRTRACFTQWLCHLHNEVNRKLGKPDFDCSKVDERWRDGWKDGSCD
* = called active by the depositor; ? = inconclusive; nt = no result shown. An excerpt weighted towards active compounds, which were near 4.8% of everything screened.

SMILES	AI-2 QS mod	HIF activator	SUMO Mot1 rescue	ALR inh
O=C(CSc1nnc(CNC(=O)c2c(F)cccc2F)o1)NCC1CCCO1 (configuration not stated)	-1.2	-0.6	4.6	-11.2
Cc1ccc2nc(/C(C#N)=C/c3ccccc3C(=O)O)[nH]c2c1	22.9	-0.7	-1.7	nt
Cc1cc(C(=O)NC2CCCCCCC2)ccc1[N+](=O)[O-]	3.9	1.8	-8.9	-1.6
O=C1c2sc3nc4n(c(=O)c3c2CCC1Br)CCCCC4 (configuration not stated)	32.2	2.4	2.2	82.4*
CCOC(=O)C1=C(C)NC2=C(C(=O)CC(C)(C)C2)C1c1ccc2c(c1)CCCN2C (configuration not stated)	13.9	0.0	-2.4	99.1*
CCC(C)c1ccc(O)c(NC(=S)NC(=O)c2cccnc2)c1 (configuration not stated)	-35.9	1.2	-0.4	98.2*
Cc1[nH]c2ccccc2c1SCCNC(=O)c1ccc(Br)o1	-6.5	0.3	-12.1	78.3*
COc1ccc(C(=O)C(C)OC(=O)COc2ccccc2)cc1 (configuration not stated)	nt	nt	25.7	4.3
Cc1c(C(=O)Nc2nccs2)oc2ccc(Br)cc12	nt	nt	29.6	-4.5
O=C(O)C1C2C=CC(C2)C1C(=O)Nc1ccc2c(c1)OCCO2 (configuration not stated)	9.8	0.5	7.4	-29.0
Cc1nnc(Nc2ccc(O)cc2)[nH]c1=O	31.7	-0.4	-16.5	98.7*
CCN(CC)c1ccc(CN(C(=O)c2cccs2)C2CCS(=O)(=O)C2)cc1 (configuration not stated)	28.2	-0.3	0.2	99.3*
O=C(CCCCCN1C(=O)c2ccccc2C1=O)Nc1ccc(F)cc1	12.5	2.2	216.6	-0.4
O=C(NCc1cccs1)Nc1cc(Cl)ccc1Cl	20.6	0.1	-4.2	-1.7
Nc1nnnn1/N=C/c1ccc(O)cc1	11.0	0.3	-16.5	95.7*
N#CC1(c2ccccc2)CCN(S(=O)(=O)c2ccc(OC(F)(F)F)cc2)CC1	21.3	0.1	396.5	1.4
S=c1[nH]c2ccccc2n2cccc12	10.1	-1.1	54.3	-6.0
NC(=O)c1cc(N2C(=O)C=CC2=O)ccc1Cl	-82.2*	-0.2	-18.8	15.1
O=C(N/N=C/c1ccc(O)cc1O)c1ccc(CN2C(=O)c3cccc4cccc2c34)cc1	4.5	13.1*	3.5	-19.1
COCCN(C(=O)c1csnn1)C(C(=O)NC1CCCCC1)c1ccc(Cl)cc1 (configuration not stated)	27.1	-0.4	-6.1	1.0
CC(=O)N1CCN=C1SCc1ccccc1F	33.4	nt	-1.2	99.0*
CC(C)[C@@]1(c2ccc(Cl)cc2)ON(c2ccccc2C(F)(F)F)C1=O	nt	nt	-1.1	-12.4
Cc1ccc(S(=O)(=O)NC(CC(C)C)C(=O)N2CCN(C/C=C/c3ccccc3)CC2)cc1 (configuration not stated)	nt	nt	-2.3	44.2
CCOc1ccc(S(=O)(=O)N(CC)CC(=O)N2CCOCC2)cc1C	30.0	0.2	-21.1	1.3
Cc1cc(C)cc(N2CC(C(=O)OCC(=O)Nc3cc(C)on3)CC2=O)c1 (configuration not stated)	17.6	1.4	-11.3	2.4
SMILES	AI-2 QS mod	HIF activator	SUMO Mot1 rescue	ALR inh
CC(=O)Nc1ccc(S(=O)(=O)NC(C)C(=O)NCCc2ccc(F)cc2)cc1 (configuration not stated)	29.2	0.2	70.9	98.3*
Cc1ccc(C)n1-c1ccccc1N	3.9	-1.6	-3.5	-7.0
Cn1c(CNc2nc3ccccc3n2C)nc2ccccc21	25.7	3.9	-8.3	-3.2
Cc1ccc(-c2csc3nc[nH]c(=S)c23)cc1	-31.6	-0.1	-13.9	96.6*
CCCn1c(NCc2cccc(OC)c2OC)nc2ccccc21	3.4	0.3	nt	97.8*
Cn1nc(C(F)(F)F)c2cc(NC(=O)OCc3ccc(C(C)(C)C)cc3)sc21	-2.5	-1.6	nt	nt
O=C(CSc1nnc(NC(=O)c2cccc(Cl)c2)s1)NCC1CCCO1 (configuration not stated)	3.3	0.2	-14.4	-11.6
Cc1[nH]c2ccccc2c1/C=N/NC(=S)NC(C)C	19.8	0.9	-18.4	99.5*
CC(C)c1ccc(NC2CCCN(C(=O)CCN3Cc4ccccc4C3=O)C2)cc1 (configuration not stated)	15.9	-0.4	4.1	98.5*
Cc1c(N=C/C=C2/N(C)c3ccccc3C2(C)C)c(=O)n(-c2ccccc2)n1C	9.8	-0.7	-14.8	99.1*
NC(=O)Nn1c(CCC(=O)O)ccc1-c1ccc(F)cc1	25.9	-0.2	349.2*	nt
NC(=S)Nc1ccc(Oc2ccc(NC(N)=S)cc2)cc1	18.7	-5.7	14.9	98.8*
Oc1c(C(Nc2nc3ccccc3s2)c2ccco2)ccc2cccnc12 (configuration not stated)	20.1	31.3*	-2.1	18.6
CCOC(=O)C(CC(=O)Nc1nc(C(C)=O)c(C)s1)C(C)c1ccccc1 (configuration not stated)	8.4	-0.2	3.1	-43.1
O=C(Nc1ccc([N+](=O)[O-])cc1)Nc1nc(-c2ccc(Cl)s2)cs1	-85.5*	-2.7	-0.8	-32.1
O=C(c1cc(-c2ccc3c(c2)OCO3)on1)N1CCN(c2ccc(F)cc2)CC1	25.5	0.0	nt	nt
COc1ccc(O)c(/C=N/Nc2nc3ccccc3[nH]2)c1	18.6	0.9	0.1	98.9*
CN(CC(=O)Nc1ccccc1Cl)CC(=O)Nc1sc2c(c1C(N)=O)CCC2	13.6	-0.2	6.2	38.9
COC(=O)c1ccc(CSc2ncnc3ccccc23)o1	9.0	0.0	-8.4	-0.6
Cc1nnc(SCC(=O)Nc2sc3c(c2C#N)CCCC3)[nH]c1=O	1.9	-0.1	-4.7	97.8*
O=C(c1ccc2c(c1)OCO2)N1CCN(c2ccc(C(F)(F)F)cn2)CC1	2.5	-0.4	-8.5	-3.0
CN1/C(=C\C=Nc2ccc3ccccc3c2)C(C)(C)c2ccccc21	nt	nt	-21.2	nt
COc1ccc(-c2nc(CS(=O)(=O)CC(=O)NCCc3ccccc3)c(C)o2)cc1	18.8	0.0	-5.0	-4.2
CCOC(=O)c1ccccc1NC(=O)CSc1nc2[nH]ncc2c(=O)[nH]1	26.4	0.5	493.5	16.1
COCCCNC(=S)N/N=C/c1ccc(N(C)C)cc1	16.1	1.3	-13.2	98.5*
SMILES	AI-2 QS mod	HIF activator	SUMO Mot1 rescue	ALR inh
Cc1ccc2cccc(OCC(=O)Nc3cccc(S(=O)(=O)N4CCCC4)c3)c2n1	nt	nt	21.0	-15.5
COc1ccc(NC(=O)CSc2nnc(Cn3cnc([N+](=O)[O-])n3)n2C)cc1	18.6	0.4	343.9*	nt
COc1cc(/C=C2\SC(=S)N(NC(=O)c3ccc(O)c(OC)c3)C2=O)ccc1O	3.1	-0.4	-13.7	nt
O=C(O)c1ccc(/C=N/Nc2ccc(C(F)(F)F)cn2)cc1	25.3	1.9	nt	nt
COCC(=O)Nc1ccc(S(=O)(=O)NCC2CCCO2)cc1 (configuration not stated)	3.3	0.4	-18.6	nt
O=C(Cn1c(=O)cnc2ccccc21)NC1CCC(O)CC1 (configuration not stated)	-7.3	1.8	-7.8	-1.9
O=S(=O)(NCCN1CCOCC1)c1cc(Cl)ccc1Cl	5.2	0.6	4.4	1.3
COc1ccc(/C=N\NC(=O)CNC(=O)C2COc3ccccc3O2)cc1[N+](=O)[O-] (configuration not stated)	12.0	-0.8	0.9	-10.6
Cc1c(NC(=S)N/N=C/c2cccc(O)c2)c(=O)n(-c2ccccc2)n1C	14.8	0.2	-9.3	?
